This is an account of results in PubChem BioAssay (NCI).

Molecules are shown by their SMILES. Compounds without any hit were thinned out: in the full panel of roughly 79,000, 15% have a hit. Calls of active or inactive are those of the source. Cut-off read from the data, not from the text of the source: active = growth inhibition above about 70%; inactive = the rest.

Test [1] in a line: NCI Yeast Anticancer Drug Screen. Data for the rad50 strain (AID 155).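 Note: 0% = growth of vehicle-only cultures of the same strain.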 The note with it: S. cerevisiae rad50 strain growth inhibition; at 50.0 µM; active compounds read high. Put shortly: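 Yeast carrying a defined DNA repair defect were exposed to test compounds, and growth was compared with vehicle-treated controls to give percent inhibition.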
Test [2] can be described thus: NCI Yeast Anticancer Drug Screen. Data for the mec2-1 strain (AID 157). Conditions: S. cerevisiae mec2-1 strain, at 50.0 µM, active compounds read high. A digest of the protocol:
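Mutant yeast (mec2-1) grown with compound; growth inhibition relative to vehicle control reported.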

A short description of test [3]: NCI Yeast Anticancer Drug Screen. Data for the sgs1 mgt1 strain (AID 161).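 Note: 0% = growth of cultures given vehicle only.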 Conditions: S. cerevisiae sgs1 mgt1 strain, at 50.0 µM, active compounds read high. A digest of the protocol: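 Compounds are added to genetically altered yeast, and growth is compared with cultures given vehicle alone to give percent inhibition.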
The nature of test [4]: NCI Yeast Anticancer Drug Screen. Data for the cln2 rad14 strain (AID 165).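 Note: 0% = growth equal to vehicle treated cultures.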 Conditions: S. cerevisiae cln2 rad14 strain, at 50.0 µM, active compounds read high. Put shortly: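 Readout is yeast growth inhibition versus vehicle-treated controls, using a strain with cln2 and rad14 alterations exposed to compound.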
Test [5] in a line: NCI Yeast Anticancer Drug Screen. Data for the bub3 strain (AID 167). Conditions: S. cerevisiae bub3 mutant strain, at 50.0 µM, active compounds read high. Put shortly: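 Compounds were applied to a genetically altered yeast strain carrying a cell-cycle control defect. Growth inhibition was scored against vehicle-treated controls.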
Test [6] in a line: NCI Yeast Anticancer Drug Screen. Data for the mlh1 rad18 strain (AID 175). The note with it: S. cerevisiae mlh1 rad18 strain growth inhibition; at 50.0 µM; active compounds read high. A digest of the protocol: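 Genetically defined yeast (DNA repair-deficient) exposed to compounds; growth inhibition determined relative to vehicle.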

As to `Nc1nc(N)c(-c2ccccc2)c(C(=O)Nc2ccc(Cl)c(Cl)c2)n1`, the growth inhibition is -27.9% (inactive) in test [1]; -34.4% (inactive) in test [2]; 4.1% (inactive) in test [3]; 5.6% (inactive) in test [4]; -23.1% (inactive) in test [5]; -16.4% (inactive) in test [6].

As to `CNC(=O)c1ccc(/C=C/c2c[nH]c3ccccc23)[n+](C)c1`, the growth inhibition in test [1] was -24.9% (inactive); in test [2], -7.9% (inactive); in test [3], -9.05% (inactive); in test [4], -11.2% (inactive); in test [5], -2.65% (inactive); in test [6], -13.3% (inactive).

`N#C/C=C/c1ccc(Cl)cc1`: the growth inhibition in test [1] is -3.45% (inactive); in test [2] it was -3% (inactive); in test [3], 7.2% (inactive); in test [4], 20.6% (inactive); in test [5] it was -2% (inactive); in test [6] it was -7.05% (inactive).

Consider `c1ccc(-c2nn(-c3ccccc3)[n+](-c3ccccc3)n2)cc1`, for which the growth inhibition in test [1] was 5.4% (inactive); in test [2] it was 1.15% (inactive); in test [3] it was 21.9% (inactive); in test [4], 24.1% (inactive); in test [5] it was 30.7% (inactive); in test [6], 4.35% (inactive).

`CC(=O)Oc1c(C(OC(C)=O)OC(C)=O)ccc([N+](=O)[O-])c1OC(C)=O`: the growth inhibition in test [1] is 34.1% (inactive); in test [2], 28.9% (inactive); in test [3] it was 36.5% (inactive); in test [4] it was 5.5% (inactive); in test [5] it was 9.3% (inactive); in test [6], 18.9% (inactive).

Consider `CCCCSc1nc2c([nH]1)c(=O)n(C)c(=O)n2C`, for which the growth inhibition in test [1] is -0.75% (inactive); in test [2], 2.8% (inactive); in test [3], 4.3% (inactive); in test [4], -34.5% (inactive); in test [5] it was 22.9% (inactive); in test [6], 1.5% (inactive).

Turning to `N/N=C(/CC(O)(C(F)(F)F)C(F)(F)F)c1ccccc1`, the growth inhibition is -10.8% (inactive) in test [1]; -24.9% (inactive) in test [2]; -13.9% (inactive) in test [3]; -3.7% (inactive) in test [4]; 3% (inactive) in test [5]; 2.65% (inactive) in test [6].

Turning to `CC1(C(O)(c2ccccc2)c2ccccc2)CC1(c1ccccc1)c1ccccc1` (stereo not drawn), the growth inhibition in test [1] was -21.4% (inactive); in test [2], -2.4% (inactive); in test [3], -10.9% (inactive); in test [4], -8.05% (inactive); in test [5], 1.3% (inactive); in test [6], -2.3% (inactive).

`c1ccc(-c2cc[c]([Sn]([c]3ccccc3)([c]3ccccc3)[c]3ccccc3)cc2)cc1`: the growth inhibition in test [1] is 95.2% (active); in test [2], 98.5% (active); in test [3] it was 96.8% (active); in test [4] it was 99.2% (active); in test [5] it was 99% (active); in test [6], 98.2% (active).

Turning to `O=C1OC(c2ccc(Cl)c3ccccc23)c2ccccc21` (stereo not drawn), the growth inhibition was 58.6% (inactive) in test [1]; 19.2% (inactive) in test [2]; 34.4% (inactive) in test [3]; 28.6% (inactive) in test [4]; 12.8% (inactive) in test [5]; 43.3% (inactive) in test [6].

For the compound `O=CCS`, the growth inhibition in test [1] was -0.2% (inactive); in test [2], 4.85% (inactive); in test [3], -5.6% (inactive); in test [4], -38% (inactive); in test [5], -31.2% (inactive); in test [6] it was 7.15% (inactive).

`NC(=Nc1ccc(S(=O)(=O)Nc2cnccn2)cc1)/N=C(/N)Nc1ccc(Br)cc1`: the growth inhibition was 4.2% (inactive) in test [1]; 3.9% (inactive) in test [2]; 15.7% (inactive) in test [3]; -4.65% (inactive) in test [4]; -5.65% (inactive) in test [5]; 27.1% (inactive) in test [6].

Consider `FC(F)(F)c1nn2c(c(-c3ccccc3)c(-c3ccccc3)c3ccccc32)c1C(F)(F)F`, for which the growth inhibition in test [1] is 32.9% (inactive); in test [2] it was 11.2% (inactive); in test [3], 28.9% (inactive); in test [4], 25.6% (inactive); in test [5], -4.4% (inactive); in test [6], 31.8% (inactive).

As for `COC(=O)C(/C(=N/N)C(=O)Nc1cccc(O)c1)c1nc2ccccc2[nH]c1=O` (stereo not drawn), the growth inhibition is -39.1% (inactive) in test [1]; -7.65% (inactive) in test [2]; -42% (inactive) in test [3]; -15.2% (inactive) in test [4]; -39.1% (inactive) in test [5]; -34.4% (inactive) in test [6].

In the case of `CC1(C#N)C(C#N)(C#N)C1(C#N)C#N`, the growth inhibition is -0.05% (inactive) in test [1]; -3.35% (inactive) in test [2]; -10.8% (inactive) in test [3]; -13.2% (inactive) in test [4]; -30.1% (inactive) in test [5]; -21.1% (inactive) in test [6].

As for `Cc1ccc2[nH]c(=O)[nH]c2c1`, the growth inhibition was -13.6% (inactive) in test [1]; -6.2% (inactive) in test [2]; -0.25% (inactive) in test [3]; -5.3% (inactive) in test [4]; 2.15% (inactive) in test [5]; -22.4% (inactive) in test [6].

Take `Cc1nc(-c2cc3c(ccc4ccccc43)oc2=O)cs1`: the growth inhibition in test [1] was 21.5% (inactive); in test [2], -8.85% (inactive); in test [3], -4.45% (inactive); in test [4], 25.8% (inactive); in test [5] it was -4.4% (inactive); in test [6] it was -21.5% (inactive).

For `NCCCCC(N)C(=O)O` (stereo not drawn), the growth inhibition was 7.4% (inactive) in test [1]; 9.25% (inactive) in test [2]; -33.9% (inactive) in test [3]; 8.55% (inactive) in test [4]; -2.1% (inactive) in test [5]; 22% (inactive) in test [6].
